# Compound activity deposited in PubChem by Broad Institute.
# CASP6 VEID inh – caspase-6 (human) enzyme inhibition | actives 0.53% (n = 350,000) | inhibition, % at 12.5 µM | P55212 | purified caspase-6, Z-VEID-R110 cleavage fluorescence;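 active = mean inhibition across replicates at least about 35%, with every replicate also reaching that limit, limit read from the data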;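 also: 0% = median of neutral control wells and 100% = no fluorescence left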
# Target sequence (P55212 24-179 limits assumed): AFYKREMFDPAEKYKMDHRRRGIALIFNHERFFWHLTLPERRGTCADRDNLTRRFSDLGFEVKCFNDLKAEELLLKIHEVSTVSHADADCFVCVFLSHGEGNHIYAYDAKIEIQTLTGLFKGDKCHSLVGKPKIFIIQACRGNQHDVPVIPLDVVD
# Target sequence (P55212 194-293 limits assumed): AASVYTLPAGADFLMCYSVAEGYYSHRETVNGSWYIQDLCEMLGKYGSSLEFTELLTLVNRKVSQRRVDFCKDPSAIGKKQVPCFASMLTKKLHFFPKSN
# PglD inh – inhibitors of Campylobacter jejuni PglD acetyltransferase. purified PglD enzyme, DTNB colorimetric CoA detection. inhibition, % at 12.5 µM. actives 0.098% (n = 360,000). AID 602405; in the data active = inhibition above about 16%, passing the limit was not always enough
# F508del corr – CFTR F508del correction in bronchial cells | AID 720511 | CFBE cells, YFP halide quenching; stimulated with forskolin plus potentiator P3; % fluorescence drop versus neutral controls | actives 0.36% (n = 350,000) | activity (quench increase), % at 7.58 µM;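 active = mean added fluorescence quench of at least 8% versus neutral control, with both replicates also reaching 8%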;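 also: cells transiently co-express mutant CFTR-F508del with the halide-sensitive YFP; corrector assay measuring rescue of mutant channel to the surface after 24 h compound exposure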
# ALR H2O2 inh – blocks human ALR sulfhydryl oxidase activity; P55789; purified ALR, DTT oxidation, H2O2 HRP-luminol luminescence; inhibition, % (test concentration not listed); actives 3.8% (n = 290,000); AID 485317;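 active = mean replicate inhibition above about 79%, with every replicate also reaching it, limit read from the data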
# NSD2 inh – NSD2 (human) methyltransferase inhibition; O96028; NSD2 peptide methylation, AlphaScreen, 120 min; inhibition, % at 12.5 µM; actives 0.54% (n = 310,000); AID 743445; in the data active = inhibition above about 50%
# Env fusion inh – blocks HIV Env-driven cell-cell fusion; HeLa-JRFL Env/CEM21 cell fusion, luciferase; inhibition, % at 12.3 µM; actives 1.1% (n = 360,000); AID 651610;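 active = mean replicate inhibition score of at least 50 and every replicate individually at or above 50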;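 also: 0% = plate neutral controls and 100% = maraviroc near 300 nM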
# Numbers without * were called inactive; . = no result given; [ ] = remark or other dose. Sampled rows, rich in hits. Any-hit rate of the full collection: about 4.1%.
SMILES,CASP6 VEID inh,PglD inh,F508del corr,ALR H2O2 inh,NSD2 inh,Env fusion inh
CCS(=O)(=O)N1CCC2(CC1)CN(C(=O)Cc1ccccn1)[C@H](CO)c1[nH]c3cc(OC)ccc3c12,-5,.,-2,.,.,.
C(=N\Nc1nc2ccccc2[nH]1)/c1cccs1,.,-3,.,99*,4,-150
COc1cccc(S(=O)(=O)N(C)C[C@@H]2OCc3ccccc3-c3c(n(C)c4ccccc34)C(=O)N([C@H](C)CO)C[C@@H]2C)c1,3,2,2,.,.,55*[16.7 µM]
CCCn1c(C)cc(C(=O)CN2C(=O)c3ccccc3S2(=O)=O)c1C,-2,0,-1,.,1,67*
O=C(NCc1ccco1)c1ccc(Cn2c(=O)c3ccccc3n(Cc3cccc(F)c3)c2=O)cc1,.,-1,.,2,.,85*
N#C/C(=C\c1ccc(-c2ccccc2)o1)C(=O)Nn1cnnc1,.,.,.,98*,28,-65
COc1ccc(CNC(=O)c2cc(-c3ccco3)on2)cc1,.,-1,.,-1,-2,-38
O=C(CCN1CCCCC1)NCC[C@@H]1CC[C@@H](NC(=O)c2ccc(F)cc2)[C@@H](CO)O1,-7,-1,2,.,.,-11[16.7 µM]
COc1ccc(OC)c(C2Nc3ccccc3NC3=C2C(=O)CC(C)(C)C3)c1 (stereo not given),4,1,-3,99*,2,8
NC(=O)c1ccc(NC(=O)CSc2cn(CC(=O)N3CCOCC3)c3ccccc23)cc1,.,-5,1,99*,0,15
O=C(O)c1cc(O)ccc1N=Nc1ccccc1,4,.,3,3,2,1
Cc1cccc(-c2nc(CS(=O)CC(=O)NCCc3ccc(Cl)cc3)c(C)o2)c1 (stereo not given),3,.,0,91*,1,11
Cc1ccc(S(=O)(=O)N(C)C[C@H]2Oc3ccc(NC(=O)Cc4cn(C)c5ccccc45)cc3CC(=O)N([C@@H](C)CO)C[C@@H]2C)cc1,-2,0,2,.,.,1[16.7 µM]
CCN(C(=O)COC(=O)c1oc2ccccc2c1C)c1c(N)n(Cc2ccccc2)c(=O)[nH]c1=O,54*,-4,-2,.,1,.
COc1ccc(N=Nc2cc(C)ccc2O)cc1,-1,.,0,1,11,-270
COCCN(C(=O)COC(=O)c1ccc2c(c1)OCCO2)c1c(N)n(Cc2ccccc2)c(=O)[nH]c1=O,4,.,1,-1,-1,.
COCCCn1c(Cc2csc(Nc3ccccc3)n2)nnc1SCC(N)=O,.,.,.,56,-9,-29
Cc1cc(C(=O)CN2C(=O)c3ccccc3S2(=O)=O)c(C)n1CC1CCCO1 (stereo not given),.,-2,.,.,.,115*
COc1ccc(Nc2nc3ccccc3n2C)cc1,-2,4,0,77*,-1,-63
CC[C@@]12C(=O)N(c3cccc(Cl)c3)C(=O)N1[C@H](c1cccc(C)c1)[C@@H]1C(=O)N(Cc3ccccc3)C(=O)[C@@H]12,-4,-1,-2,-5,.,46
COC(=O)Cc1[nH]n(-c2nc3ccccc3s2)c(=O)c1C(C)=Nc1ccc(Cl)cc1,11,.,1,60,0,-7
O=C(Cn1cnc([N+](=O)[O-])n1)c1ccc(O)c(O)c1,43*,-1,-2,94*,14,-6
COc1ccc(S(=O)(=O)Nc2ccc3c(c2)C(=O)N([C@@H](C)CO)C[C@@H](C)[C@H](CN(C)C(=O)NC2CCCCC2)OCCCC[C@@H](C)O3)cc1,1,-2,3,.,.,-48[16.7 µM]
C[C@@H]1CN([C@H](C)CO)C(=O)Cc2cc(NC(=O)Cc3cn(C)c4ccccc34)ccc2O[C@@H]1CN(C)S(=O)(=O)c1cn(C)cn1,-1,1,-2,.,.,20[16.7 µM]
C/C=C/c1ccc2c(c1)O[C@H](CN(C)CC1CCOCC1)[C@H](C)CN([C@H](C)CO)S2(=O)=O,1,0,1,.,.,5[16.7 µM]
SMILES,CASP6 VEID inh,PglD inh,F508del corr,ALR H2O2 inh,NSD2 inh,Env fusion inh
COc1cc(C=C2C(=O)c3ccccc3C2=O)ccc1O,0,0,-2,60,5,-7
Nc1ccc2c(c1)Cc1cc(N)c(Cl)cc1-2,-2,-1,-1,.,4,-8
O=C(C[C@@H]1CC[C@@H]2[C@H](COC[C@@H](O)CN2C(=O)Nc2ccc(Cl)cc2)O1)NC1Cc2ccccc2C1,1,4,0,.,.,.
C[C@H]1CN([C@@H](C)CO)C(=O)c2cc(NS(=O)(=O)c3cccs3)ccc2O[C@@H]1CN(C)Cc1ccc(Cl)c(Cl)c1,-2,0,-1,.,.,17[16.7 µM]
c1ccc2c(c1)CCN(c1ncnc3c1[nH]c1ccccc13)C2,.,-2,.,40,-3,87*
COc1ccc(N2C(=O)CC(Nc3ccc(C)cc3)C2=O)cc1 (stereo not given),.,2,.,-14,25,-77
Cc1ccc(S(=O)(=O)Nc2ccc3c(c2)C(=O)N([C@@H](C)CO)C[C@H](C)[C@H](CN(C)C)OCCCC[C@H](C)O3)cc1,.,.,-2,.,.,4[16.7 µM]
COc1cc(C2CC(=O)c3c([nH]c(C(=O)OCCOC(C)C)c3C)C2)cc(OC)c1OC (stereo not given),2,-5,3,-10,.,55*
